The source of these data is PubChem BioAssay.

Assay [1] concerns the target Albumin (Bos taurus) (UniProt P02769). As to the kind of experiment: compounds binding labelled BSA control protein – biochemical, small-molecule microarray, Alexa647 label, 635/667 nm fluorescence, artefact control for SMM control protein annotation, profiling panel (AID 1118).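 Further: score merges 667 nm emission intensity and signal-to-noise per printed compound spot.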 The settings on record: BSA-A647 binding, fluorescence 635 nm, higher = more signal.
Assay [2] is described as follows: probe aXIP binding to arrayed compounds – biochemical, NeuroSMM set, 635/667 nm fluorescence, primary screen (AID 1119).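 Further: probe is the protein aXip251-270 applied at 1 µg/mL to compound-printed slides; binding of probe to printed compounds measured as 667 nm fluorescence plus signal to noise.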 The settings on record: small-molecule microarray, higher = more signal, called active from +8 up or from −8 down.
Assay [3] is described as follows: probe aNOTCH3 binding on compound microarray – biochemical, small-molecule microarray, 635/667 nm fluorescence, primary screen (AID 1120).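 Further: probe is a biotin-tagged antibody raised against NOTCH3 rather than NOTCH3 protein; score merges spot fluorescence near 667 nm with spot signal to noise.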 The following applies: higher = more signal.
Assay [4] is described as follows: probe aNOTCH2 binding on compound microarray – biochemical, small-molecule microarray, 635/667 nm fluorescence, primary screen (AID 1121).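 Further: score merges feature fluorescence read at 667 nm with its signal to noise.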 The settings on record: higher = more signal.
The target in assay [5] is Carbonic anhydrase 2 (Homo sapiens) (UniProt P00918). Briefly: compounds binding carbonic anhydrase 2 – biochemical, small-molecule microarray, Alexa647-labelled CAII, profiling panel (AID 1122). The following applies: CAII-A647 binding fluorescence, higher = more signal.
Assay [6] can be described thus: COS7 lysate on small-molecule microarray, probe aHis, 635 nm (AID 1123).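 Further: z-score combines 667nm fluorescence intensity with signal-to-noise per printed compound spot.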 The following applies: COS7 cell lysate, fluorescence, higher = more signal.
Assay [7] is described as follows: probe aLAP1 signal on lysate-treated microarray – cell lysate, small-molecule microarray, COS7 lysate, primary screen (AID 1124).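 Further: lysate comes from COS7 cells expressing LAP1 and is applied at 0.3 µg/mL; score merges spot fluorescence near 667 nm with signal-to-noise over triplicate slides.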 The following applies: probe aLAP1, fluorescence, higher = more signal.
In assay [8] the test system is Sam68 (KHDRBS1). As to the kind of experiment: compounds binding KHDRBS1 protein – biochemical, small-molecule microarray, 635 nm fluorescence, primary screen (AID 1125).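 Further: score merges 667 nm channel intensity with signal to noise over triplicate slides.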 The settings on record: higher = more signal.
The test system of assay [9] is Chordin-like protein 2 (CHRDL2). Briefly: compounds binding chordin-like 2 – biochemical, small-molecule microarray, 635 nm fluorescence, primary screen (AID 1126).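 Further: printed compound slides probed with Chrdl2 protein at 4 µg/mL for 1 h at 4 C; score merges 667 nm emission intensity with signal to noise over three replicate slides.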 The following applies: fluorescence 635 nm, higher = more signal.
Assay [10] concerns the target Concanavalin-A (Canavalia ensiformis) (UniProt P02866). Briefly: compounds binding concanavalin A lectin – biochemical, small-molecule microarray, Alexa647 label, 635 nm, artefact control for SMM control protein annotation, primary screen (AID 1127).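 Further: z combines 667 nm emission intensity with signal-to-noise across three replicate slides.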 The following applies: ConA-A647 binding fluorescence, higher = more signal.
Assay [11] is described as follows: compounds binding Alexa647 anti-His antibody – biochemical, small-molecule microarray, 635 nm fluorescence, artefact control for SMM control protein annotation, primary screen (AID 1128).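 Further: score merges feature fluorescence with signal-to-noise for each printed compound spot.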 The settings on record: higher = more signal.
Assay [12] deals with Human papillomavirus type 1a E7 protein (residues 1-88). As to the kind of experiment: HPV1a E7 small-molecule binders, primary screen, biochemical, small-molecule microarray, residues 1-88, 635 nm (AID 1129). The settings on record: small-molecule microarray binding, fluorescence 635 nm; higher = more signal.
The target in assay [13] is Focal adhesion kinase 1 (Homo sapiens) (UniProt Q05397). Briefly: PTK2 protein binding on printed compound slides – biochemical, small-molecule microarray, 635/667 nm fluorescence, BSA, DTT, primary screen (AID 1130).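 Further: composite of spot emission at 667 nm and signal to noise over triplicate slides.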 The following applies: 635 nm fluorescence, higher = more signal.
Assay [14] concerns Fibrinogen (Alexa647-labelled). As to the kind of experiment: Alexa647-fibrinogen binding to printed small molecules – biochemical, small-molecule microarray, 635/667 nm fluorescence, artefact control for SMM control-protein annotation, profiling panel (AID 1131).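 Further: z-score merges 667 nm fluorescence with per-spot signal-to-noise over triplicate slides.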 The following applies: fibrinogen-A647 binding fluorescence, higher = more signal.
The target of assay [15] is Follistatin (Homo sapiens) (UniProt P19883). As to the kind of experiment: FST protein binding to printed compounds – biochemical, small-molecule microarray, 635/667 nm fluorescence, primary screen (AID 1132). The following applies: 635 nm fluorescence, higher = more signal.
In assay [16] the target is Fibroblast growth factor 2 (Homo sapiens) (UniProt P09038). As to the kind of experiment: basic fibroblast growth factor binding to printed compounds – biochemical, small-molecule microarray, 635/667 nm fluorescence, primary screen (AID 1133). The settings on record: FGF2, fluorescence 635/667, higher = more signal.
Assay [17] is described as follows: JC-1 mitochondrial potential readout, lung cancer cells – cell-based, A549, JC-1 fluorescence, basal, 24 h, 100 nL, profiling panel (AID 1138).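 Further: A549 lung adenocarcinoma cells under basal conditions with no added stimulus; test concentration not given here.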 The following applies: higher = more signal.
For assay [18], the system named is Lefty1. As to the kind of experiment: Lefty1 protein binding to printed compounds – biochemical, small-molecule microarray, 635/667 nm fluorescence, primary screen (AID 1139). The following applies: fluorescence 635/667, higher = more signal.
Assay [19] has as its system wheat germ agglutinin (Triticum aestivum), Alexa647-labelled. As to the kind of experiment: Alexa647-WGA lectin binding to printed small molecules – biochemical, small-molecule microarray, 635/667 nm fluorescence, artefact control for SMM control-protein annotation, profiling panel (AID 1140).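 Further: score merges 667 nm feature emission with signal to noise over triplicate slides.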 The following applies: WGA-A647 binding, 635 nm fluorescence, higher = more signal.

In assay [20] the target is Luciferin 4-monooxygenase (Photinus pyralis) (UniProt P08659). Briefly: inhibition of purified Photinus pyralis luciferase – biochemical, luminescence, purified enzyme, 2006 set, primary screen (AID 1141).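 Further: cell-free assay with purified firefly luciferase at 100 ng per well in PBS; test concentration not given here.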 The following applies: purified firefly luciferase, SteadyGlo luminescence, 30 min; higher = more signal, called active from +8 up or from −8 down.

Active and inactive are the calls of the source.

Concanavalin-A (Canavalia ensiformis), sequence (P02866 whole entry, looked up): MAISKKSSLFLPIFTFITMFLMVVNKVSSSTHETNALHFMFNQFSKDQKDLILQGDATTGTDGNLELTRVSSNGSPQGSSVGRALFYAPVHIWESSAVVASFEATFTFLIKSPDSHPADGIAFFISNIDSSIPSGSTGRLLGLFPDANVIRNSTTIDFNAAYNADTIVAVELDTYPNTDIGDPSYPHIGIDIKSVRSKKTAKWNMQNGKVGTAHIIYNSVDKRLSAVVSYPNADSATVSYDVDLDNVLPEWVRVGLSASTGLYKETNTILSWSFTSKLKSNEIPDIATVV
Fibroblast growth factor 2 (Homo sapiens), sequence (P09038 whole entry, looked up): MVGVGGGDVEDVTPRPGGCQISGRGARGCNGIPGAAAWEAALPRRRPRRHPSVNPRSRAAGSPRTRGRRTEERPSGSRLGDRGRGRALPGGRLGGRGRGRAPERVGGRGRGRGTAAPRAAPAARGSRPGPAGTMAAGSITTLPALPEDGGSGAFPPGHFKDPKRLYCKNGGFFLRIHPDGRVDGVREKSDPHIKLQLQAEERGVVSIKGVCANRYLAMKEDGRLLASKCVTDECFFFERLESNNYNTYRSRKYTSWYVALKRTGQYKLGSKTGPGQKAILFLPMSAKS
Focal adhesion kinase 1 (Homo sapiens), sequence (Q05397 whole entry, looked up): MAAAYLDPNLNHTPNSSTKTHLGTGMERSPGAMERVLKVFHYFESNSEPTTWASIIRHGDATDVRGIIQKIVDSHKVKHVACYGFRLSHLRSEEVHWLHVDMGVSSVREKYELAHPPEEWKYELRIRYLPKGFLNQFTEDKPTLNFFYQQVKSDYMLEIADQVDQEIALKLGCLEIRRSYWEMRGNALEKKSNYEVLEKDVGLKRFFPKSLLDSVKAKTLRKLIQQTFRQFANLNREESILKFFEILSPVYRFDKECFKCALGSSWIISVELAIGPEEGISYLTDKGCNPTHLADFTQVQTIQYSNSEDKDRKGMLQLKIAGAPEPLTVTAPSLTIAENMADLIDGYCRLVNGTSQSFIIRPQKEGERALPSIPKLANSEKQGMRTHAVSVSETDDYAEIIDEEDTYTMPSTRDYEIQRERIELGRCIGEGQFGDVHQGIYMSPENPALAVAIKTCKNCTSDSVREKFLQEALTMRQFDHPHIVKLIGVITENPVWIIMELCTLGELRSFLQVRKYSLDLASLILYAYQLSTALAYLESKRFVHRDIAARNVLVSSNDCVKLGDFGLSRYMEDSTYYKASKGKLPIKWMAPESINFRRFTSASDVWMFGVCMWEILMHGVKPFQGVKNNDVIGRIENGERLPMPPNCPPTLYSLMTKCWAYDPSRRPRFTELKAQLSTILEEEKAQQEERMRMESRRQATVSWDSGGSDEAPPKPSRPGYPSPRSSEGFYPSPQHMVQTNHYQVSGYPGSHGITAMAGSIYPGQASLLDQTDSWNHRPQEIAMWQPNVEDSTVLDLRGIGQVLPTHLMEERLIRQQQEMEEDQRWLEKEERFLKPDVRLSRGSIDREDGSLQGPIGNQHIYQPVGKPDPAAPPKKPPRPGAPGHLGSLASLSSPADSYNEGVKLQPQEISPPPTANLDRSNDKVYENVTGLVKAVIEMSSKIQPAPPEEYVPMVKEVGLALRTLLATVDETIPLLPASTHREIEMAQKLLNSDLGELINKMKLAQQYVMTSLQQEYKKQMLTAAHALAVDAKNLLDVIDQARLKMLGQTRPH
Follistatin (Homo sapiens), sequence (P19883 whole entry, looked up): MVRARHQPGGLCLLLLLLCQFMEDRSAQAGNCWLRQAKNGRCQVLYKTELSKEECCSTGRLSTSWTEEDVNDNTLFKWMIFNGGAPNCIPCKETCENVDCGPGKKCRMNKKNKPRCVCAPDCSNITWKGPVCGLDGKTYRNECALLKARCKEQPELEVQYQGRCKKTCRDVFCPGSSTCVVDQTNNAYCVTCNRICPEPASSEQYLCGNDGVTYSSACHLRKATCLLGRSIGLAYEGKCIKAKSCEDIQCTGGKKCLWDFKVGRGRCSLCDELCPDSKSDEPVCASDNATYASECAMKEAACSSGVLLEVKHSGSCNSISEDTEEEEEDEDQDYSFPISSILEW
Albumin (Bos taurus), sequence (P02769 whole entry, looked up): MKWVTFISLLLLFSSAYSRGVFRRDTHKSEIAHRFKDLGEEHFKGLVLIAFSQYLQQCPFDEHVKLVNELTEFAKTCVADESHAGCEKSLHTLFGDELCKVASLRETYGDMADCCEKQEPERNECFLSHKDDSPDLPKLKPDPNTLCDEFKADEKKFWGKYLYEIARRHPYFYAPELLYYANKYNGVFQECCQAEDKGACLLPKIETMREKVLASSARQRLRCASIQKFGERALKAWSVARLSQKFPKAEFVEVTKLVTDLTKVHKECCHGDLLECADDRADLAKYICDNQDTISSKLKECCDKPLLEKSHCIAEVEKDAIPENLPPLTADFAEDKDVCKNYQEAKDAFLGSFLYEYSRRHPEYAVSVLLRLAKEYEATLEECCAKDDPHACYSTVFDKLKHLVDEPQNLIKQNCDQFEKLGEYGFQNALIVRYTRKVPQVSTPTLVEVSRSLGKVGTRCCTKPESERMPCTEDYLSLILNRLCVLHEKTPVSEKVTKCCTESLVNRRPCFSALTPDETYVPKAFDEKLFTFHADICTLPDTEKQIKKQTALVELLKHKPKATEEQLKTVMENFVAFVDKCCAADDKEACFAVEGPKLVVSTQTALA
Luciferin 4-monooxygenase (Photinus pyralis), sequence (P08659 whole entry, looked up): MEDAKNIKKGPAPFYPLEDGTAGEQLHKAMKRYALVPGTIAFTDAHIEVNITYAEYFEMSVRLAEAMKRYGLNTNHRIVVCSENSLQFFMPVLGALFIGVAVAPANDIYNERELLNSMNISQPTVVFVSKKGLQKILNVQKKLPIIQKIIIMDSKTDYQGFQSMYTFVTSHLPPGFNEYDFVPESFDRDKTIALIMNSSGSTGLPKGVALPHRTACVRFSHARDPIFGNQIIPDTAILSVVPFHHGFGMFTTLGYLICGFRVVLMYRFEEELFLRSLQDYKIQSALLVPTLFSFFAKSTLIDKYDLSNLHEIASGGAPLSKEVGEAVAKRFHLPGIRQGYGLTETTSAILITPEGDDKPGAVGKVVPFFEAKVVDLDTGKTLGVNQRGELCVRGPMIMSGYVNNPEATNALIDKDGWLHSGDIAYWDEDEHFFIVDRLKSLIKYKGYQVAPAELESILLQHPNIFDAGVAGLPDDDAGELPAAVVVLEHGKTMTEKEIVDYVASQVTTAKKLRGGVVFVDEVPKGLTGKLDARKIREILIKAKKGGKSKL

As for `O=C1OCC=C[C@H]2OC34C=CCN(Cc5ccccc5)C(=O)[C@H]3N(CCCCCCO)C(=O)[C@@H]4[C@@H]12` (stereo not given in full), the composite z-score in assay [1] is 0.4; in assay [3] it was -0.302; in [4], -0.162; in assay [5], 0.914; in assay [6], 0.0976; in assay [7], 1.31. In addition, the composite z-score in assay [8] was -0.398; in [9] it was -0.694; in [10] it was -0.159; in assay [11], 1.29; in assay [12] it was -0.0134; in assay [13], 0.879. Besides, the composite z-score is -1.25 in [14]; -0.562 in assay [15]; -0.292 in [16]; -0.128 in [18]; 0.206 in assay [19]. In addition, in assay [2], the composite Z-score is 0.604 (inactive). The values for the z-score in assay [17] and in assay [20] were 0.0814 and -3.54 (inactive), respectively.

Take `C=C(C)c1cc2c(c(CCCCCC)n1)[Si](C(C)C)(C(C)C)OC2`: the composite z-score in assay [1] is -0.923; in assay [3] it was -0.296; in [4], -0.146; in assay [5], -0.484; in assay [6], -0.369; in assay [7], -0.603. Also, the composite z-score in assay [8] is -0.631; in assay [9], -1.41; in assay [10], -0.277; in assay [11], 0.18; in [12], -1.15; in [13], -0.534. For the same compound, the composite z-score in [14] was -1.93; in [15] it was -0.522; in [16], -1.45; in [18] it was -0.174; in assay [19] it was -1.19. Besides, the composite Z-score in assay [2] is -0.335 (inactive). The figures for the z-score in [17] and in assay [20] were -1.17 and 0.903 (inactive), respectively.

As to `Cc1ccc(S[C@]2(C(=O)O)CC(=O)N(C3Cc4ccccc4C3)[C@@H]2c2ccc(CO)cc2)cc1`, the composite z-score in [1] is 0.0322; in assay [3] it was -0.102; in [4], -0.057; in assay [5] it was 0.727; in assay [6], 2.65; in [7], 0.826. In addition, the composite z-score in assay [8] was 0.667; in assay [9] it was -1.8; in assay [10] it was -0.458; in assay [11] it was 3.14; in assay [12], 0.246; in [13], 0.583. Further, the composite z-score in assay [14] was -0.428; in assay [15] it was -0.987; in [16], -0.306; in assay [18], -0.889; in [19] it was -0.339. In addition, in [2], the composite Z-score is 0.736 (inactive). Moreover, the z-score in assay [17] was 0.225; in assay [20] it was -0.675 (inactive).

As for `O=C1C2C=CC(C(O)c3ccc(F)cc3)N(n3cnnc3)C2C(=O)N1Cc1ccccc1` (stereo not given), the composite z-score in assay [1] is -0.224; in assay [3], 0.0065; in assay [4], -0.14; in assay [5], 0.561; in [6] it was 0.747; in [7], -0.138. Further, the composite z-score in [8] is -0.256; in assay [9], -0.62; in assay [10] it was -0.129; in [11], -0.782; in assay [12] it was -0.657; in assay [13] it was -0.284. Also, the composite z-score in assay [14] is -0.48; in [15], -0.524; in assay [16], -0.529; in assay [18], -0.881; in assay [19], -0.271. Moreover, in assay [2], the composite Z-score was 0.878 (inactive). For the same compound, the z-score in [17] is -1.3; in assay [20], 1.24 (inactive).

In the case of `Cc1ccc(S[C@]2(C(=O)O)CC(=O)N(Cc3ccccc3Cl)[C@@H]2c2ccc(CO)cc2I)cc1`, the composite z-score in [1] was 0.0877; in assay [3] it was -0.515; in [4], -0.269; in assay [5], 0.31; in assay [6], 0.546; in assay [7], -0.635. Further, the composite z-score was 0.409 in [8]; -0.0996 in [9]; -0.1 in [10]; 0.12 in [11]; 0.193 in [12]; 0.287 in [13]. Further, the composite z-score in [14] was -0.147; in [15] it was 0.257; in [16] it was 0.261; in assay [18], -1.23; in [19] it was 0.435. Besides, in [2], the composite Z-score was -0.648 (inactive). Also, the figures for the z-score in assay [17] and in assay [20] were -0.134 and 0.341 (inactive), respectively.
